# PubChem BioAssay (Tox21)
# Active and inactive are the calls of the source. Entries that show only a call come without a potency. The call rests on the fitted dose curve.
# Target: Acetylcholinesterase (Homo sapiens) (UniProt P22303)
# Assay: Acetylcholinesterase (AChE) small molecule antagonists: enzyme-based qHTS assay (AID 1347397); further: nearly all actives have a fitted effect of over 55% in size
# Conditions: Potency: AChE enzyme activity inhibition; outcome: AChE enzyme activity inhibition; series mostly up to 115 µM
# How it was run: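 Enzyme inhibition was scored from DTNB-detected thiocholine formed by recombinant human AChE acting on acetylthiocholine. The 30 min compound preincubation and 10 min substrate reaction were both run at room temperature, with DMSO as vehicle control.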
# Chain of Acetylcholinesterase (Homo sapiens) (P22303 whole entry, looked up): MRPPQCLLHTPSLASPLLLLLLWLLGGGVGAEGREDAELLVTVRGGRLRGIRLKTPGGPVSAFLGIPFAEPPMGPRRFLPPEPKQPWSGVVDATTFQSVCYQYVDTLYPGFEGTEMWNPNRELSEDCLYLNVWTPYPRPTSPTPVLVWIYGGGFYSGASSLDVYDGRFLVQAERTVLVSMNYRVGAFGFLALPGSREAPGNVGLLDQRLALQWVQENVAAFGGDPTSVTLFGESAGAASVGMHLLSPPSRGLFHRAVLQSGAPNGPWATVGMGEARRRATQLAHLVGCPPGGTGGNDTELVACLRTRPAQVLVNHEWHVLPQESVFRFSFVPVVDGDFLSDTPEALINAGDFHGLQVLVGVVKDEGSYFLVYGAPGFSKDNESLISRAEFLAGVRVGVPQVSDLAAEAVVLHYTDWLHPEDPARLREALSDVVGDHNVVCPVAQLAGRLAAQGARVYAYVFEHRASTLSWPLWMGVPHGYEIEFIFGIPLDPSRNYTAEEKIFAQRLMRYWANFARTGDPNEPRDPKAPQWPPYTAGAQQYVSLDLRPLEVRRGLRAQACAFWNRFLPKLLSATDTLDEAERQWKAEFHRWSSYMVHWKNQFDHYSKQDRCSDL
SMILES,Potency,"activity change, negative = inhibition"
O=C(O)c1cccc(-c2noc(-c3ccccc3F)n2)c1,inactive,–
CCC(OCCCOC)OC(C)=O (stereo not given),inactive,–
OCCN1CN(CCO)CN(CCO)C1,inactive,–
CCN(CC)c1ccc2c(-c3ccc(S(=O)(=O)O)cc3S(=O)(=O)[O-])c3ccc(=[N+](CC)CC)cc-3oc2c1,inactive,–
Cc1cccc(N(C)C)c1,inactive,–
CCCCCCCCCOC(=O)c1ccccc1C(=O)OCCCCCCCCC,inactive,–
CC1=C(O)C(=O)C(C)O1 (stereo not given),inactive,–
CCCCCCCCCCCCS(=O)(=O)Cl,–,0.136% [at 23.6 µM] (inactive)
CN1[C@@H]2CC[C@H]1CC(OC(=O)C(O)c1ccccc1)C2 (stereo not given in full),inactive,–
CC(C(=O)O)c1ccc2c(c1)Cc1cccnc1O2 (stereo not given),inactive,–
CCCCCCCCCC(C)=O,inactive,–
CC1=NS(=O)(=O)c2cc(Cl)ccc2N1,inactive,–
O=S(=O)(O)c1ccccc1O,inactive,–
N#Cc1ccc(C/C(=N/NC(=O)Nc2ccc(OC(F)(F)F)cc2)c2cccc(C(F)(F)F)c2)cc1,inactive,–
CC(=O)c1c(C)cc(C(C)(C)C)cc1C,inactive,–
[Ca+2],inactive,–
O=C1NC(=O)c2cc([N+](=O)[O-])ccc21,inactive,–
OC[C@H]1O[C@@H](O[C@@H]2[C@@H](CO)O[C@](O)(CO)[C@H]2O)[C@H](O)[C@@H](O)[C@H]1O,inactive,–
CC(=O)CCC1=C(C)CCCC1(C)C,inactive,–
COc1cccc(Br)c1,inactive,–

SMILES,Potency,"activity change, negative = inhibition"
Cc1ccc2sc3cccc(C)c3c2c1,inactive,–
COc1ccc2cccc(CCNC(C)=O)c2c1,inactive,–
COc1ccc(OC)c(Cl)c1,inactive,–
CC1(C)CC(N)CC(C)(C)N1,inactive,–
COc1ncnc(NS(=O)(=O)c2ccc(N)cc2)c1OC,inactive,–
CCCCCCCCCCCCCCC1CO1 (stereo not given),inactive,–
CCc1cccc(CC)c1NC(=O)C(=O)O,inactive,–
NC(=O)c1ccncc1,inactive,–
CCN(C(=O)N(CC)c1ccccc1)c1ccccc1,inactive,–
COc1ccc(OC(=O)N(CC(=O)O)Cc2ccc(OCCc3nc(-c4ccccc4)oc3C)cc2)cc1,inactive,–
CCCC(=O)OCCc1ccccc1,inactive,–
O=S(=O)(O)c1ccc(Nc2nc(Nc3ccc(/C=C/c4ccc(Nc5nc(Nc6ccc(S(=O)(=O)O)cc6)nc(N(CCO)CCO)n5)cc4S(=O)(=O)O)c(S(=O)(=O)O)c3)nc(N(CCO)CCO)n2)cc1,inactive,–
O=C(OC(=O)c1ccccc1)c1ccccc1,inactive,–
CCOC(=O)CC(=O)C(=O)OCC,inactive,–
C/C=C/C=C/C=O,inactive,–
CCOC(=O)c1ccc(N(C)C)cc1,inactive,–
CCOC(=O)/C=C/C(=O)OCC,inactive,–
CC(CSC(=O)c1ccccc1)C(=O)N1C[C@@H](Sc2ccccc2)C[C@H]1C(=O)O (stereo not given in full),–,-0.415% [at 23.6 µM] (inactive)
COc1ccc2nc(NC(=O)Nc3ccccc3)sc2c1,inactive,–
CC1=CC(=O)CC(C)(C)C1=O,inactive,–
